Experimental data: PMC4336329 (PLoS ONE, 2015)
Among all 310,000 compounds or so, about 14,000 (4.5%) showed an effect of 50% or more. The effect is printed as a negative number. Shown is part of a subset that was picked to be rich in strong results.

Each compound was assayed against human ether-à-go-go-related gene (hERG) potassium channel (human, UniProt Q12809) (assay: primary screen, population patch clamp on CHO cells stably expressing hERG; higher = less effect of the substance).
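Note: peak tail current of the secondary pulse compared with the same well before compound.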

human ether-à-go-go-related gene (hERG) potassium channel, sequence (Q12809 whole entry, looked up): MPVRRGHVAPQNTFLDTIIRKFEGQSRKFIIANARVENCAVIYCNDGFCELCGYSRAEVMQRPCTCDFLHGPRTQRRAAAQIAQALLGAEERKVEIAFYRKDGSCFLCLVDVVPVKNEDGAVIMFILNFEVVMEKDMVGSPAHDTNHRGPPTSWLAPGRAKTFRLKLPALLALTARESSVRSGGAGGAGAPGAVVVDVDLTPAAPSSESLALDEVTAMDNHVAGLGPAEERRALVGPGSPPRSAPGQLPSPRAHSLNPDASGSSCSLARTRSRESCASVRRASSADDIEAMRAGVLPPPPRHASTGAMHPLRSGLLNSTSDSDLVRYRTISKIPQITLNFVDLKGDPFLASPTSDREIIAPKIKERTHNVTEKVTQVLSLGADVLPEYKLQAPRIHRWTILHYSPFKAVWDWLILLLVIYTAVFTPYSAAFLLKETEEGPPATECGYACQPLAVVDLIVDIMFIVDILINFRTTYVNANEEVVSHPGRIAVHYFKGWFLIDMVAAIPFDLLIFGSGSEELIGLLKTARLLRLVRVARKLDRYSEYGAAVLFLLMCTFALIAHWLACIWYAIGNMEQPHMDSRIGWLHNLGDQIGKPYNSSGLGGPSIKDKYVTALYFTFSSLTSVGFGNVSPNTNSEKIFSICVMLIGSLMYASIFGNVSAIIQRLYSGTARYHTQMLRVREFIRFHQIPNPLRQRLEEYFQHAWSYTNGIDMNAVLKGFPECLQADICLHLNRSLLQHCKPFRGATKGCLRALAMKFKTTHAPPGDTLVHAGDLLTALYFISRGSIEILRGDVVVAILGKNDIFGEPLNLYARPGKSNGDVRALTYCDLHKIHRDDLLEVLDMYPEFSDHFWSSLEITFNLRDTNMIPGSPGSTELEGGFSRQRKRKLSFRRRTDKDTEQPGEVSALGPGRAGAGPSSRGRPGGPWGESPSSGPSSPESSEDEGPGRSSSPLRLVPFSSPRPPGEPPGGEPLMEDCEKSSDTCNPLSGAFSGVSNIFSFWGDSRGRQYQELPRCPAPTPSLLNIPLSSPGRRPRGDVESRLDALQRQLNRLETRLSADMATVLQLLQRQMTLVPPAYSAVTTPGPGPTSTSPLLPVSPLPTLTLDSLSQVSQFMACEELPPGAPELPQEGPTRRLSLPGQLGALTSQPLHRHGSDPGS

| Compound | hERG current change (%, negative = inhibition) at 10uM |
| --- | --- |
| COc1cccc(C(=O)Nc2cccc(-c3nnc(-c4ccccc4)o3)c2)c1 | -4.18% |
| Cc1ccc(S(=O)(=O)N2CCN(c3ccc(C(=O)N4CCOCC4)cc3[N+](=O)[O-])CC2)cc1 | -59% |
| O=C(c1ccc(OC2CCN(CCc3ccccc3)CC2)cc1)N1CCCC1 | -30% |
| Cc1cc(C)c2c(=O)[nH]n(C3CCCCCC3)c2n1 | 23.5% |
| Cl.O=C(NCCCN1CCOCC1)c1c(O)c2ccccc2[nH]c1=O | -47.9% |
| CCN(CC)CCCNC(=O)CCn1nc(-c2ccccc2)ccc1=O | -56.8% |
| Cc1ccc(-n2c(SCC(=O)N3CC(=O)Nc4ccccc43)nc3ccccc3c2=O)cc1 | -1.05% |
| CC(=O)c1cc(CN2CCN(C3CCCCC3)C(CCO)C2)cs1 (stereo not shown) | -17.2% |
| O=C(c1ccco1)N1CCCN(Cc2nc(Cc3ccccc3)no2)CC1 | -25.8% |
| COc1ccc(S(=O)(=O)Cc2ccc(C(=O)N3CCc4ccccc4C3)o2)cc1 | -59% |
| Fc1ccccc1C1c2[nH]c3ccccc3c2CCN1CCCn1cccn1 (stereo not shown) | -46.4% |
| COC(=O)c1ccc(OC)c(-c2c(OC)cc(OC)cc2OC)c1 | -1.49% |
| CCCCn1c(O)c(C(CC)=NCCN2CCOCC2)c(=O)[nH]c1=O | -15.3% |
| Cc1oc2ccccc2c1CNC(=O)N(C)C | 14.2% |
| O=c1c2c(-c3ccc([N+](=O)[O-])cc3)csc2nc2n1CCCCC2 | -34.6% |
| Cc1cccc(NC(=O)c2ccc([N+](=O)[O-])cc2Cl)n1 | -22.8% |
| CN(Cc1nc(-c2cccs2)no1)CC1COCCO1 (stereo not shown) | 1.17% |
| NC(=O)CC(NC(=O)c1cccc(Br)c1)c1ccc(NC2CCCCCCC2)c([N+](=O)[O-])c1 (stereo not shown) | 6.95% |
| O=C(c1cccc(OC2CCN(Cc3cccc(OCCO)c3)CC2)c1)N1CCCC1 | -2.71% |
| CCN(CC)CCCN=Cc1c(O)n(Cc2ccccc2)c(=O)c2ccccc12 | -76.7% |
| COc1ccc(/C=C/C(=O)NC(=S)N2C[C@H]3C[C@H](C2)c2cccc(=O)n2C3)cc1OC | 6.67% |

| Compound | hERG current change (%, negative = inhibition) at 10uM |
| --- | --- |
| COc1ccc(NC(=O)NCCN2CCCCC2)cc1 | -10.1% |
| O=S(=O)(NCc1ccccc1)c1ccc(Cl)c(S(=O)(=O)NCc2ccccc2)c1 | -33% |
| O=C(Nc1cc(F)ccc1F)C1CCCN(c2ncnc3c2nc2n3CCCCC2)C1 (stereo not shown) | -59.5% |
| CCOC(=O)N1CCN(S(=O)(=O)c2ccc(C(=O)Nc3sc4c(c3C#N)CC(C)(C)NC4(C)C)cc2)CC1 | 14.6% |
| CCOC(=O)C1CCN(S(=O)(=O)c2ccc(C(=O)OC)cc2)CC1 | -1.7% |
| COc1ccc(NC(=O)C(C)Sc2ccccc2)cc1 (stereo not shown) | 1.14% |
| CC(Oc1ccc(Cl)cc1Cl)C(=O)OCC(=O)c1c(N)n(C)c(=O)n(C)c1=O (stereo not shown) | -71.2% |
| Cc1ccc(C)c(NS(=O)(=O)c2cc(C(=O)NCC3CCCO3)ccc2C)c1 (stereo not shown) | -47.7% |
| CC1(C)CC(=O)C(CC(=O)N2CCC(Cc3ccccc3)CC2)C(=O)C1 | 34.8% |
| COc1ccc(Cn2c(-c3ccco3)nc3oc4cc(OC)ccc4c(=O)c3c2=O)cc1 | -31.4% |
| CN1CCN(c2ccc(NC(=O)c3ccc(-c4cccc([N+](=O)[O-])c4)o3)cc2)CC1 | 5.35% |
| O=C(Nc1ccccc1N1CCCC1)c1cc(S(=O)(=O)N2CCOCC2)ccc1Cl | -34.5% |
| CC(C)[C@H](NC(=O)c1c(F)cccc1F)C(=O)N1CCN(c2ccc(F)cc2)CC1 | -54.2% |
| Nn1c(SCc2cccc(Cl)c2)nnc1-c1ccncc1 | -2.64% |
| Cc1ccc(C)c(OCCCC(=O)Nc2nccs2)c1 | 12.9% |
| Cn1ncc(C#N)c1NC(=O)C1CC(c2ccc(Cl)c(Cl)c2)=NO1 (stereo not shown) | -9.94% |
| O=C(Nc1cccc([N+](=O)[O-])c1)c1ccc2c(c1)OCCO2 | 11.9% |
| COCCNC(=S)N1CCC(c2nc(-c3ccc(N(C)C)cc3)no2)CC1 | -12.9% |
| COc1ccc(CCNC(=O)c2cc3c(=O)n4cccc(C)c4nc3n(CCCN3CCOCC3)c2=N)cc1 | -76.2% |
| COc1cc(-c2nc(C(=O)NC3CCN(Cc4ccccc4)CC3)cc3c2[nH]c2ccccc23)cc(OC)c1OC | -59.6% |
| CCOC(=O)CSc1nnc(CNC(=O)c2ccccc2OC)n1-c1ccc(OC)cc1 | -28.8% |

| Compound | hERG current change (%, negative = inhibition) at 10uM |
| --- | --- |
| Cc1cc(NC(=O)/C=C\C(=O)O)c([N+](=O)[O-])cc1C | 11.6% |
| Br.Cn1c(=N)n(CC(=O)c2cccs2)c2ccccc21 | -0.146% |
| Cc1ccc(-n2cnc3scc(-c4cccs4)c3c2=O)cc1 | 3.67% |
| CN(CCCS(=O)(=O)[O-])c1ccc(/C=C/c2ccc3ccccc3[n+]2C)cc1 | 19.6% |
| CCOc1ccc(CCNC(=O)COC(=O)c2ccc(OC)c(OC)c2OC)cc1OCC | 12.2% |
| COc1ccc(OC)c(NC(=O)CSc2nnc(C)n2Cc2ccccc2)c1 | -23.5% |
| O=S(=O)(NCc1ccccc1)NCc1ccccc1F | 7.69% |
| COc1ccc(OC)c(C2=Nn3c(nnc3-c3cc(C)[nH]n3)SC2)c1 | -19.7% |
| COCCCn1cc(C(=O)c2cc(OC)ccc2OCC(=O)N2CCCCC2C)cc(C#N)c1=O (stereo not shown) | -22.9% |
| CCOc1ccc(OCc2cccc(C(=O)O)c2)cc1 | 8.48% |
| CN1CCN(S(=O)(=O)c2cccc(C(=O)O)c2)CC1 | 10.8% |
| O=C(CCCSc1nc2ccccc2[nH]1)NCc1ccc(Cl)cc1 | -62.3% |
| Cc1ccc(S(=O)(=O)N2CCN(CC(=O)N(CC(C)C)c3c(N)n(CC(C)C)c(=O)[nH]c3=O)CC2)c(C)c1 | 12.7% |
| OCCCC1CCCCN1Cc1nc(Cc2ccccc2Cl)no1 (stereo not shown) | -78.9% |
| CN1CC(C(=O)c2ccccc2)C(C(=O)c2ccccc2)C1 (stereo not shown) | -21.4% |
| CCCC(=O)Nc1ccc(C)c(O)c1 | 4.76% |
| Cn1c(=O)c2c(ncn2CC(O)CNc2ccc(F)cc2)n(C)c1=O (stereo not shown) | 1.35% |
| COc1ccc(CN(C)C(=O)Cc2ccc(OC)c(S(=O)(=O)N3CCOCC3)c2)cc1 | -20.4% |
| NC[C@H]1O[C@H](O[C@H]2[C@H](O)[C@@H](O[C@H]3O[C@H](CO)[C@@H](O)[C@H](N)[C@H]3O)[C@H](N)C[C@@H]2N)[C@H](N)C[C@@H]1O.O=S(=O)(O)O | 4.47% |
| COc1ccc(C(C(=O)NC2CCCCC2)N(C(=O)c2snc(C(N)=O)c2N)c2ccc(OC)cc2OC)cc1 (stereo not shown) | 9.37% |
| CCCCON1C(=O)c2cccc3cccc(c23)C1=O | -4.38% |

| Compound | hERG current change (%, negative = inhibition) at 10uM |
| --- | --- |
| CCN1CCc2c(C#N)c(NCc3ccccc3)nc(N(CC)CC)c2C1 | -68.5% |
| Cc1ccccc1CN1CCN(CC(=O)NCCCN2CCN(c3ccc(F)cc3)CC2)C1=O | -71.2% |
| COc1cccc(CNC(=O)c2ccc(CS(=O)(=O)Cc3ccc(C)cc3)o2)c1 | -12.8% |
| Cc1cccc(N2CCN(C(=O)C3CCN(c4nnc(-n5cccc5)s4)CC3)CC2C)c1 (stereo not shown) | -55.8% |
| CCCCN1CCN=C1N(C)C | 12% |
| CCOc1ccc(S(=O)(=O)Nc2cccc(C(=O)NCCCn3ccnc3)c2)cc1 | 10.5% |
| CCCNC(=O)/C=C/c1ccc(S(=O)(=O)Nc2ccccc2OC)cc1 | -1.75% |
| Cc1c(NC(=O)/C(C#N)=C/c2ccc(-c3cccc(Cl)c3)o2)c(=O)n(-c2ccccc2)n1C | -24.5% |
| CC1CCN(S(=O)(=O)c2cc(C(=O)N3CCN(c4ncccn4)CC3)ccc2Br)CC1 | -72.4% |
| C=CCc1cc(Cl)ccc1OCCNCCCOC.O=C(O)C(=O)O | -37.9% |
| Cc1ccc(-c2cnco2)cc1 | 11.9% |
| CC1(C)CC(=O)C=C(Nc2cccc(F)c2)C1 | 17% |
| CCc1ccc(NC(=O)CSc2nnc(-c3cccs3)n2CC)cc1 | -69.7% |
| CC1(C)SC2c3ccccc3C(=O)N2[C@@H]1C(=O)NC1CC1 (stereo partly shown) | 9.97% |
| CCOC(=O)C1CCN(CC(C)(C)NS(=O)(=O)c2ccccc2)CC1 | 11.5% |
| CSC(=NC#N)N1CCN(c2ccc(Cl)cc2)CC1 | -38.3% |
| COc1ccc(/C=C/CN2CCN(CCc3ccccc3)C(CCO)C2)cc1 (stereo not shown) | -71.9% |
| O=C(CN1CCOCC1)Nc1cc(C(F)(F)F)ccc1Cl | -0.356% |
| NC(=O)CC(NC(=O)c1ccccc1)c1ccc(NCC2CC2)c([N+](=O)[O-])c1 (stereo not shown) | -35.3% |
